Results reported in PubChem BioAssay (EPA / NIEHS).
Active and inactive are the calls of the source. The calls were made as follows: active = hit-call score of the fitted dose curve at least 0.9, where 1 is the maximum; inactive = score below 0.9.

Assay: CEETOX_H295R_11DCORT: CeeTox H295R High-throughput Steroidogenesis Assay for 11-Deoxycortisol (11DCORT) (AID 2283432);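 as to AC50: 11-deoxycortisol secreted into the medium measured by LC-MS/MS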
Conditions: actives raise or lower the signal
Outline: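 H295R cells; 10 uM forskolin prestim 48 h; compound in 0.1% DMSO 48 h; media extracted with MTBE; 11-deoxycortisol by LC-MS/MS, 7-point standard curve; gain/loss vs DMSO baseline; viability by MTT in same wells.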

| SMILES | outcome | AC50 |
| --- | --- | --- |
| O=C1NC(=O)C(c2ccccc2)(c2ccccc2)N1 | inactive | – |
| Cc1cc(Cc2ccc(N)c(C)c2)ccc1N | – | 34.9 µM (active) |
| O=C(O)CN(CC(=O)O)CC(=O)O | inactive | – |
| CC(=O)[C@@]1(O)CC[C@H]2[C@@H]3CCC4=CC(=O)CC[C@]4(C)[C@H]3CC[C@@]21C | – | 8.94 µM (active) |
| CN(C)C(=O)NC1(c2ccccc2)CCN(CCC[C@]2(c3ccc(Cl)c(Cl)c3)CCCN(C(=O)c3ccccc3)C2)CC1 | inactive | – |
| CCN(CC)CCOc1ccc(C(=C(Cl)c2ccccc2)c2ccccc2)cc1 | – | 0.104 µM (active) |
| S=c1[nH]c2ccccc2s1 | inactive | – |

Assay: CEETOX_H295R_OHPREG: CeeTox H295R High-throughput Steroidogenesis Assay for OH-Pregnenolone (OHPREG) (AID 2283434)
Conditions: actives raise or lower the signal
Outline: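 Human adrenal H295R cells were prestimulated 48 h with 10 uM forskolin, then exposed 48 h to chemical in 0.1% DMSO. Medium 17alpha-hydroxypregnenolone was quantified by HPLC-MS/MS after MTBE extraction; bidirectional fitting versus DMSO baseline.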

| SMILES | outcome | AC50 |
| --- | --- | --- |
| O=C1NC(=O)C(c2ccccc2)(c2ccccc2)N1 | inactive | – |
| Cc1cc(Cc2ccc(N)c(C)c2)ccc1N | – | 4.69 µM (active) |
| CC(=O)[C@@]1(O)CC[C@H]2[C@@H]3CCC4=CC(=O)CC[C@]4(C)[C@H]3CC[C@@]21C | – | 14.2 µM (active) |
| CN(C)C(=O)NC1(c2ccccc2)CCN(CCC[C@]2(c3ccc(Cl)c(Cl)c3)CCCN(C(=O)c3ccccc3)C2)CC1 | inactive | – |
| O=C1OC(c2ccc(O)cc2)(c2ccc(O)cc2)c2ccccc21 | inactive | – |
| CCN(CC)CCOc1ccc(C(=C(Cl)c2ccccc2)c2ccccc2)cc1 | – | 0.0411 µM (active) |
| S=c1[nH]c2ccccc2s1 | – | 78.9 µM (active) |
| CCC(C)N(C)C(=O)c1cc2ccccc2c(-c2ccccc2Cl)n1 (centres undefined) | inactive | – |

Assay: CEETOX_H295R_OHPROG: CeeTox H295R High-throughput Steroidogenesis Assay for OH-Progesterone (OHPROG) (AID 2283435);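 as to AC50: 17alpha-hydroxyprogesterone secreted into medium measured by HPLC-MS/MS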
Conditions: actives raise or lower the signal
Outline: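 H295R, 10 uM forskolin prestim 48 h; cmpd in 0.1% DMSO 48 h; medium MTBE-extracted, HPLC-MS/MS for OH-progesterone; 7-pt std curve; bidirectional fit vs DMSO; MTT viability, chemicals diluted until viability >/=70%.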

| SMILES | AC50 | outcome |
| --- | --- | --- |
| Cc1cc(Cc2ccc(N)c(C)c2)ccc1N | 1.37 µM (active) | – |
| O=C(O)CN(CC(=O)O)CC(=O)O | – | inactive |
| CC(=O)[C@@]1(O)CC[C@H]2[C@@H]3CCC4=CC(=O)CC[C@]4(C)[C@H]3CC[C@@]21C | 41.2 µM (active) | – |
| CN(C)C(=O)NC1(c2ccccc2)CCN(CCC[C@]2(c3ccc(Cl)c(Cl)c3)CCCN(C(=O)c3ccccc3)C2)CC1 | – | inactive |
| O=C1OC(c2ccc(O)cc2)(c2ccc(O)cc2)c2ccccc21 | 1.77 µM (active) | – |
| CCN(CC)CCOc1ccc(C(=C(Cl)c2ccccc2)c2ccccc2)cc1 | 0.147 µM (active) | – |
| S=c1[nH]c2ccccc2s1 | 73.1 µM (active) | – |
| CC(COCC(C)OC(=O)c1ccccc1)OC(=O)c1ccccc1 (centres undefined) | – | inactive |
| CCC(C)N(C)C(=O)c1cc2ccccc2c(-c2ccccc2Cl)n1 (centres undefined) | 3.85 µM (active) | – |
